Screens: PubChem BioAssay, several laboratories
GRIN3A LBD mod: binders of NR3A ligand-binding domain, primary screen, biophysical, differential scanning fluorimetry, uHTS. Glutamate receptor ionotropic, NMDA 3A (GRIN3A) ligand-binding domain. NR3A LBD differential scanning fluorimetry, Tm shift; 0% = protein alone, 100% = glycine-bound protein. Tm shift relative to glycine control, % at 25 µM. 340,000 compounds, 2.5% hits. AID 1259313, 2017;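 active means melting temperature shift of at least 10% of the positive control shift, at one fixed dose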
SUMO HTRF inh: inhibitors of in vitro SUMOylation cascade, primary screen, biochemical, HTRF, uHTS; inhibition, % at 35 µM; 290,000 compounds, 0.36% hits; HTRF SUMOylation assay, SAE1/SAE2 + UBC9; in the data active means inhibition above about 50%, passing the limit was not always enough; inconclusive means no clear call, values can overlap the other calls
Target sequence (P63279 whole entry, looked up): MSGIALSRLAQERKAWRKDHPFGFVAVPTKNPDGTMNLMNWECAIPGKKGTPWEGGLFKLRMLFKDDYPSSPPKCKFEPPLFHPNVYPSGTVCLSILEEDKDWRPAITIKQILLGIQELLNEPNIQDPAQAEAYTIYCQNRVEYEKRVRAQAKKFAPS
UBC13 inh: UBC13 polyubiquitin chain formation inhibitors, primary screen, biochemical, TR-FRET, uHTS. Ubiquitin-conjugating enzyme E2 N (Homo sapiens), P61088. inhibition, % at 20 µM. 330,000 compounds, 0.47% hits. AID 485273, 2010; in the data active means inhibition above about 45%, passing the limit was not always enough; inconclusive means no clear call, values can overlap the other calls
Target sequence (P61088 whole entry, looked up): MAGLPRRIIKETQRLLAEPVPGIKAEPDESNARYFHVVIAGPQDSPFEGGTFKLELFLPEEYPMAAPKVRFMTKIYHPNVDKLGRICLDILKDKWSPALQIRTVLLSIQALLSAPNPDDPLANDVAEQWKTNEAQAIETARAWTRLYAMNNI
HGIII-sPLA2 inh: human group III sPLA2 inhibitors, primary screen, biochemical, QFRET, BODIPY PC-A2 liposome substrate. Group 3 secretory phospholipase A2 (Homo sapiens), Q9NZ20. QFRET BODIPY PC-A2 liposome hydrolysis, fluorescence. inhibition, % at 12.2 µM. 370,000 compounds, 0.56% hits. AID 743126, 2013;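 active means inhibition above mean plus 3 SD of compounds lying within the high and low control bounds, cut at about 19% in these data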;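 further: 0% = median of test compound wells and 100% = no enzyme DMSO wells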
Casp3 UBC13 ctr: CASP3 inhibitor validation, counterassay for project on UBE2N polyubiquitination blockers, biochemical, one dose. AID 488856, 2010. shares compounds with UBC13 inh. Recombinant caspase-3, Caspase-Glo 3/7 luminescence, 60 min. 1,400 compounds, 4% hits. inhibition, % at 20 µM;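 active means mean inhibition across replicates above about 26%, limit read from the data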;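 further: plate controls were DMSO with caspase-3 for no effect and DMSO wells lacking enzyme for full effect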
Target sequence (P42574 whole entry, looked up): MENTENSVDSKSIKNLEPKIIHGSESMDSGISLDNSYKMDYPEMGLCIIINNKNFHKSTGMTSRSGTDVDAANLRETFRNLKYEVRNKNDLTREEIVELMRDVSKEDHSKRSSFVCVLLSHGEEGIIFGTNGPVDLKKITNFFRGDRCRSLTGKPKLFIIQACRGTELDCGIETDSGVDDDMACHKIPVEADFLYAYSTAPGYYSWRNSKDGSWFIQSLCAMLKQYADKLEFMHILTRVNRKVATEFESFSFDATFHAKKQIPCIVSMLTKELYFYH
UBC13 confirm: UBC13 polyubiquitination inhibitors, single-point retest, confirmation, biochemical, TR-FRET, single concentration; shares compounds with UBC13 inh; inhibition, % at 10 µM; 1,400 compounds, 68% hits; AID 488859, 2010; in the data active means inhibition above about 45%; inconclusive means no clear call, values can overlap the other calls
Numbers without * were called inactive; ? = inconclusive; · = no result shown. Hits are enriched below; roughly 3.3% of the tested compounds scored in any of these assays.

SMILES	GRIN3A LBD mod	SUMO HTRF inh	UBC13 inh	HGIII-sPLA2 inh	Casp3 UBC13 ctr	UBC13 confirm
C[C@@H]1O[C@@H](O[C@H]2[C@H](Oc3cc(O)c4c(c3)OC(c3ccc(O)cc3)CC4=O)O[C@H](CO)[C@@H](O)[C@@H]2O)[C@H](O)[C@H](O)[C@H]1O (stereo not given in full)	-3	·	97*	-4	-2	100*
Cc1ccc(-n2[nH]c(C)c(C=Nc3ccc(S(=O)(=O)Nc4nccs4)cc3)c2=O)cc1	·	0	-24	·	·	·
C/C(=N\OC(=O)c1cccc(C(F)(F)F)c1)c1sc(-c2ccccc2)nc1C	2	11	11	2	·	·
COc1ccc(-c2cc(-c3ccco3)[nH]c(=O)c2C#N)cc1	-4	47	6	-1	·	·
CCNC(=O)c1ccccc1NC(=O)c1cccc(S(=O)(=O)N2CCC(C)CC2)c1	-1	14	67*	-36	-2	75*
CCOC(=O)[C@@]12CCCC3=C1N(CCC3)C(=O)[C@H]2CC(=O)N1CCN(C(=O)C2CC2)CC1	·	·	·	-2	·	·
N#CCC(CNc1ncc(C(F)(F)F)cc1Cl)OC(=O)c1c(F)cccc1F (stereo not given)	-9	·	2	-4	·	·
COc1ccc(C(C(=O)N(C)C2CCCC2)N(Cc2ccc(F)cc2)C(=O)c2csc(-c3ccccc3)n2)cc1OC (stereo not given)	·	·	·	-4	·	·
O=C1c2cccc3cccc(c23)C(=O)N1Nc1ccccc1	1	12	52*	5	-1	43
COc1ccc(NC(=S)Nc2ccc(OC(F)F)cc2)cn1	-2	14	-7	-4	·	·
CC(C)n1cnc2c(N(C)c3ccccc3)nc(N(CCN(C)C)Cc3ccccc3)nc21	2	9	57*	4	-4	38
O=C(CSc1nc2ccsc2c(=O)n1Cc1ccccc1)NCc1ccco1	2	4	50*	-3	0	68*
Clc1ccc([C@H]2OC[C@@]3(CNCc4ccccn4)CS[C@H](c4ccc(Cl)cc4)N23)cc1	·	·	·	1	·	·
NC(=O)c1nsc(C(=O)N(c2ccc(F)cc2)C(C(=O)NCC2CCCO2)c2c[nH]c3ccccc23)c1N (stereo not given)	1	-10	63*	-1	2	64*
Cc1ccc(O)c(NC(=S)NC(=O)c2ccc(-c3ccc(Cl)cc3)o2)c1	29*	·	-22	-3	·	·
CCCCCCCCCCCCCCCC[n+]1ccc(/C=N/O)cc1	25*	0	91*	-14	-2	88*
CCOc1ccc(C(=O)Nc2cccc(NC(=O)c3cccs3)c2)cc1[N+](=O)[O-]	7	-6	·	-11	·	·
Nc1ccc(OCCCc2c(N)nc(N)nc2N)cc1	1	12	47*	4	1	64*
CN1Cc2c(N3CCOCC3)nc3sc(C(=O)c4ccc(Br)cc4)c(N)c3c2CC1(C)C	-6	-10	51*	-8	0	85*
CCCCCCCCC(=O)N1CCN(c2cc3c(cc2F)c(=O)c(C(=O)O)cn3CC)CC1	-1	0	46*	1	1	16
C=CCn1c(SCC(=O)Nc2ccccc2-c2ccccc2)nc2cc(C(=O)O)ccc2c1=O	0	-2	-7	-8	·	·
O=C1Nc2ccccc2N=C(c2ccccc2)c2ccccc21	-2	3	-3	-6	·	·
CCn1c(SCC(=O)Nc2ccc(S(=O)(=O)Nc3cc(C)nc(C)n3)cc2)nc2sc(C)c(C)c2c1=O	·	·	·	-13	·	·
N#Cc1ccc(Cn2ccc3ccc(-c4ccc5ccn(Cc6ccc(C#N)cc6)c5c4)cc32)cc1	·	·	·	3	·	·
CNC(=O)c1ccccc1NC(=O)c1cccc(S(=O)(=O)N2CCC(C)CC2)c1	-13	14	50*	-21	2	58*
SMILES	GRIN3A LBD mod	SUMO HTRF inh	UBC13 inh	HGIII-sPLA2 inh	Casp3 UBC13 ctr	UBC13 confirm
CC(C)N1Cc2nnn(Cc3ccccc3)c2-c2cc(F)ccc2S1(=O)=O	·	·	·	-1	·	·
CCN1CCN(Cc2ccc(NC(=O)c3cc(NC(=O)c4cncc(-c5ccc(C#N)cc5)c4)cc(OC)c3)cc2C(F)(F)F)CC1	-8	-28	118*	-20	0	126*
CCOC(=O)c1c(CN2CCN(c3ccccc3)CC2)oc2ccc(O)cc12	-7	19	91*	-27	-3	83*
Cc1cccnc1Nc1nc(-c2ccc(O)cc2)cs1	30*	2	4	-13	·	·
COc1ccc2sc(N(CCCN(C)C)C(=O)c3nc4ccccc4s3)nc2c1	-1	8	14	-5	·	·
COC(=O)c1sccc1NC(=O)Cc1ccc(Br)cc1	12*	6	17	-1	·	·
Cc1cc(C)c(O)c(-c2cc(C(=O)NCCc3ccc(S(N)(=O)=O)cc3)[nH]n2)c1	-5	-8	8	-19	·	·
Cc1ccc(S(=O)(=O)N2CCCC(C(=O)NNCC(=O)Nc3cc(F)ccc3F)C2)cc1 (stereo not given)	0	-11	48*	-16	3	33
Cc1cc(N2CCN(C)CC2)nc2ccc(NC(=S)N3CCN(c4ccc(F)cc4)CC3)cc12	0	15	47*	1	-3	38
O=C(NC1CCCCN(Cc2ccc(Cl)cc2)C1=O)c1c(F)cccc1F (stereo not given)	·	·	·	0	·	·
C=CCn1c(Cc2cccs2)nnc1SCC(=O)Nc1ccc(OCc2ccccc2)cc1	·	·	·	-32	·	·
Oc1ccc(CNc2ccccc2Br)c2cccnc12	·	·	·	9	·	·
O=c1cc(-c2ccccc2)oc2cc(O)cc(O)c12	-8	·	10	-27	·	·
Cc1cc(C)c2sc(N(CCCN(C)C)C(=O)c3ccc(S(=O)(=O)N(C)Cc4ccccc4)cc3)nc2c1	0	·	96*	-7	2	115*
CCN1C(N(C)CCc2c[nH]c3ccccc23)=N[C@@H](c2cccc(C(F)(F)F)c2)C(C(=O)OC)=C1C	-4	·	60*	·	-1	49*
CN(C)CCCN(C(=O)c1ccc(S(=O)(=O)N(C)Cc2ccccc2)cc1)c1nc2cc3c(cc2s1)OCO3	-13	3	90*	-5	0	108*
COc1cccc(-c2sc3ccccc3c2-c2ccc(OCCN(C)C)cc2)c1	0	·	80*	4	-2	79*
CCN(CC)C(=O)CC[C@H]1CC[C@]2(CCCN(Cc3cccc4ccccc34)C2)O1	·	·	·	-2	·	·
COC(=O)[C@]12C[C@H](CC(=O)NCc3cccc(C(F)(F)F)c3)C(=O)N(CCC3=CCCCC3)C1=C[C@H](C(C)C)O[C@@H]2C1CC1	·	·	·	1	·	·
COc1cccc(-c2sc3ccccc3c2-c2ccc(OCCN3CCCCC3)cc2)c1	0	·	69*	·	-2	62*
